Compound activity deposited in PubChem by several laboratories.
Hits are enriched below; roughly 2.8% of the tested compounds scored in any of these assays.
PGE2 EP2 inh: inhibitors of human EP2 prostaglandin E2 receptor; P43116; C6 glioma cells expressing human EP2, cAMP TR-FRET; cells stimulated with saturating PGE2; inhibition, % at 25 µM; actives 0.52% (n = 260,000); AID 1422;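 active = percent inhibition above 40 after rounding to a whole number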;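 also: rat C6 glioma host cells with rolipram phosphodiesterase inhibitor present; the protocol text gives 20 µM as final concentration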
Wee1 degr inh: blocks degradation of human Wee1 kinase; reporter increase, % at 5 µM; actives 1.2% (n = 220,000); AID 1321; P30291; HeLa Luc-Wee1K328M stability, luciferase luminescence; 100% = proteasome inhibitor MG132 effect;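 active = activation above the mean of all tested compounds plus 3 SD, set per screening run, cut at about 8.8% in these data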;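 also: cells exposed to compound for 20 h before luminescence read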
NCF1 inh: p47phox (human) inhibition; P14598; actives 0.53% (n = 220,000); inhibition, % at 24.7 µM; p47phox/p22phox peptide binding, fluorescence polarization, 2 h;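 active = inhibition above about 30%, limit read from the data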
HSV replic up: HSV replication enhancement; HSV replication augmentation in cells, fold increase; maximum fold increase; actives 0.005% (n = 220,000); AID 1956; in the data active = maximum fold increase above about 1.5; tested in PC3 cells
EP2 mod: EP2 receptor (human) modulation. actives 0.83% (n = 260,000). EP2-expressing cells, cAMP HTRF FRET, PGE2 co-stimulation. induction, % at 25 µM;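 active = compounds whose cAMP rise, as percent of the full-agonist control response, exceeds 60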;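 also: rat C6 glioma line stably carrying human EP2 under a CMV promoter; the protocol text gives 20 µM as final concentration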
Furin inhibitor: blocks human furin protease activity. AID 463115. purified furin, fluorogenic substrate cleavage. P09958. actives 0.061% (n = 220,000). inhibition, % at 20 µM or 30 µM; in the data active = inhibition above about 25%
Target sequence (P09958 108-714 limits assumed): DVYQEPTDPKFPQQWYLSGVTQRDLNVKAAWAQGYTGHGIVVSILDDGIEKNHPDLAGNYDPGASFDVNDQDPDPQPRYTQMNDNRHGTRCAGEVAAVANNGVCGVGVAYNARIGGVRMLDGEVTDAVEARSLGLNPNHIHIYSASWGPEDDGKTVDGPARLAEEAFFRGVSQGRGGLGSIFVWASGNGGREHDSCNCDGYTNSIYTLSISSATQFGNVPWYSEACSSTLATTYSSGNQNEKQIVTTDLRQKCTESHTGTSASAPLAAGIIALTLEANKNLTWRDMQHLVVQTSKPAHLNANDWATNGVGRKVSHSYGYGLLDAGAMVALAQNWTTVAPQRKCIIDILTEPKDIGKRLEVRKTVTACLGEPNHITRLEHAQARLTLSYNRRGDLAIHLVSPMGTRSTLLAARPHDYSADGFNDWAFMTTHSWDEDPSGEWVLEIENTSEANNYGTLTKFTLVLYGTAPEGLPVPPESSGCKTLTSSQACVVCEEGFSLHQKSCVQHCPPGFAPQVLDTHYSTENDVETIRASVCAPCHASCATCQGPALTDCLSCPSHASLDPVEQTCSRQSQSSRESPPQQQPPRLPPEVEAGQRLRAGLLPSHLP
Hits are given with their value; n = inactive; x = not tested or not shown; + = active, no number.

SMILES | PGE2 EP2 inh | Wee1 degr inh | NCF1 inh | HSV replic up | EP2 mod | Furin inhibitor
N/C(=N\OC(=O)COc1ccc2ccccc2c1Br)c1ccccn1 | n | n | n | n | 62 | n
CC(C)N(C(=O)CC1CCCCC1)c1nnc(-c2ccc(Cl)cc2)s1 | n | x | x | x | n | x
CCC(c1nnnn1Cc1ccco1)N(Cc1ccc(C)cc1)Cc1cc2ccc(OC)cc2[nH]c1=O (centres undefined) | n | x | x | x | n | x
CCOC(=O)C1(CC)C(=O)OC(C(=O)NC2CCCCC2)C1C (centres undefined) | n | x | x | x | n | x
CC1(C)Cc2nc3sc4c(SCC(=O)NCc5ccco5)ncnc4c3cc2CO1 | n | n | n | n | n | n
Cc1ccc2c(c1C)NC(C)CC2C (centres undefined) | n | n | n | n | n | 26
Cc1cc(C)c2c(N)c(C(=O)c3ccc(Cl)c(Cl)c3)sc2n1 | n | n | n | n | n | n
Cc1ccc(C)c2[nH]c(=O)c(CN(CCc3ccccc3)Cc3nnnn3C3CCCC3)cc12 | n | x | x | x | n | x
COc1cc(C(=O)NC(CCSC)C(=O)OCc2cc([N+](=O)[O-])cc3c2OCOC3)cc(OC)c1OC (centres undefined) | n | 9.6 | n | n | n | n
N#Cc1c(SCc2ccccc2)sc(C(=O)c2ccccc2)c1N | n | 9.2 | n | n | n | n
COc1ccccc1C(=O)Nc1nnc(-c2ccco2)s1 | 43.6 | n | n | n | n | n
N#Cc1ccc(NC(=O)COC(=O)CCc2nc3ccccc3c(=O)[nH]2)cc1 | n | 9.7 | n | n | n | n
COCCCNCCOc1ccc(C(C)(C)c2ccccc2)cc1 | n | 9.7 | n | n | n | n
COCCCn1c(SCC(=O)OC2CCCCC2)nnc1-c1ccccc1 | n | x | x | x | n | x
CC1CCCC(C)N1C(=O)CN1CCC(O)(c2ccccc2)CC1 (centres undefined) | n | x | x | x | n | x
CCOc1ccccc1NC(=O)CN1CCC(C(=O)c2ccc(C)cc2)CC1 | n | x | x | x | n | x
COc1cc(OC)c(-c2nc(-c3ccccc3)no2)cc1OC | n | x | x | x | n | x
Cc1ccc(C(=O)c2cc([N+](=O)[O-])ccc2N2CCCCC2)c(C)c1 | n | n | n | n | 63 | n
Cc1cc(O)c(C=O)c2c1C(=O)Oc1c(CO)c(O)c3c(c1O2)C(O)OC3=O (centres undefined) | n | n | n | n | n | n
CC(=O)Nc1ccc(NC(=O)c2ccc([N+](=O)[O-])cc2Cl)cc1 | n | n | n | n | n | n
O=C(Nc1ccc2c(c1)OCO2)c1cnn2c(C(F)(F)F)cc(-c3ccco3)nc12 | n | n | n | n | n | n
O=C1CC(C(=O)O)c2ccccc2N1 (centres undefined) | n | n | n | n | n | n
COC(=O)c1ccc(Cl)c(NC(=O)C2COc3ccccc3O2)c1 (centres undefined) | n | x | x | x | n | x
CCS(=O)(=O)N1CCC(NC(=O)Cc2ccc(OC)c(OC)c2)CC1 | n | x | x | x | n | x
CC(=O)Cn1nnc(-c2ccc(C)cc2)n1 | n | x | x | x | n | x
SMILES | PGE2 EP2 inh | Wee1 degr inh | NCF1 inh | HSV replic up | EP2 mod | Furin inhibitor
COc1cc2c(cc1OC)CN(C(=S)NC(=O)c1ccccc1)CC2 | n | n | 31 | n | n | n
c1ccc(B2OC[C@@H]3OB(c4ccccc4)O[C@H]([C@@H]4COB(c5ccccc5)O4)[C@H]3O2)cc1 | 40.7 | x | x | x | n | x
C/C(=N/NC(=O)c1cccs1)c1ccco1 | n | n | n | n | n | n
c1ccc(Nc2nc(N3CCOCC3)nc(N3CCOCC3)n2)cc1 | n | n | n | n | n | n
COc1ccc(C2C(C#N)=C(N)Oc3c2sc2nc(C)cc(C)c32)cc1 (centres undefined) | n | 10.4 | n | n | n | n
O=C(N/N=C/c1ccc([N+](=O)[O-])cc1)c1cc(C2CC2)nc2ccccc12 | n | n | n | n | n | n
COc1ccc(C2(NC(=O)c3cc(-c4ccccn4)n[nH]3)CCCCC2)cc1 | n | x | x | x | n | x
CN(C)c1nc(SCc2ccc(Cl)cc2)nc2c1CCCC2 | n | n | n | n | 62 | n
NC(=O)CC(NC(=O)c1ccc(Br)cc1)c1ccc(NCc2ccc(F)cc2)c([N+](=O)[O-])c1 (centres undefined) | 51 | x | n | n | n | n
O=C(Cc1ccc([N+](=O)[O-])cc1)N1N=C2CCCCC2C1(O)C(F)(F)F (centres undefined) | n | n | n | n | 72 | n
Cc1ccc2[nH]c(=O)c(CN(Cc3cccnc3)C(c3nnnn3Cc3ccccc3)C(C)C)cc2c1 (centres undefined) | n | x | x | x | n | x
CCOc1cccc(CN2CCN(Cc3ccc(C)o3)C(CCO)C2)c1O (centres undefined) | n | 9.3 | n | n | n | n
O=C(Nc1ccccc1)Nc1csc2ccccc12 | n | 10.0 | n | n | n | n
Cc1ccc(NC2=C/C(=N/S(=O)(=O)c3cccs3)c3ccccc3C2=O)cc1C | n | n | 36.1 | x | n | n
O=C(CCCCl)Nc1nc(-c2ccccc2)cs1 | n | x | x | x | n | x
CCCC(c1nnnn1C(C)(C)C)N(Cc1ccccc1OC)Cc1cc2cc(C)ccc2[nH]c1=O (centres undefined) | n | x | x | x | 71.7 | x
C=C1CC2C=C(NC(C)=O)CC(C1)C2 (centres undefined) | n | 9.6 | n | n | n | n
CCOc1ccc(-n2c(C)nc3cc(C(=O)NCc4ccco4)ccc32)cc1 | n | 9.5 | n | n | n | n
COc1cccc2c1C(=N)c1c(O)c3c(c(O)c1C2=O)C[C@](O)(C(C)=O)C[C@@H]3O[C@@H]1C[C@H](N)[C@@H](O)[C@H](C)O1 | 128 | x | x | x | n | x
O=C(CSc1nnc(NC(=O)Cc2ccc(F)cc2)s1)NCc1ccco1 | n | 10.0 | n | n | n | n
CCOc1ncccc1C(=O)Nc1nc(C(C)(C)C)cs1 | n | n | n | n | 63.5 | n
CC(C)(C)c1ccc(OCC(=O)N/N=C/c2ccsc2)cc1 | n | 9.2 | n | n | n | n
CCOc1cc(/C=N/NC(N)=O)cc(Br)c1OCc1ccccc1F | n | n | n | n | 62 | n
O=C(Nc1ccc(NC(=O)C2CC2)nc1)c1ccccn1 | 40.9 | n | n | n | n | n
CC(=O)OC[C@]1(OC(C)=O)C[C@@]23CC[C@H]4[C@@](C)(CCC[C@@]4(C)C(=O)O)[C@@H]2CC[C@@H]1C3 | n | n | n | n | n | n
SMILES | PGE2 EP2 inh | Wee1 degr inh | NCF1 inh | HSV replic up | EP2 mod | Furin inhibitor
Cc1cc(Cl)ccc1OCCCC(=O)N1CCOCC1 | n | n | n | n | n | 28.8
c1cc[n+](CCNCC[n+]2ccccc2)cc1 | n | x | x | x | n | x
COc1ccc(OCC(=O)Nc2ccc(NC(=O)c3cccs3)c(OC)c2)cc1 | n | n | n | n | n | n
CCN(CC)CC[n+]1ccc2c(C)c3[nH]c4ccccc4c3c(C)c2c1 | 58.2 | x | x | x | n | x
COc1cc2c(cc1OC)CN(C(=O)c1ccc(OC)c([N+](=O)[O-])c1)CC2 | n | n | n | n | n | n
CCc1sc(NC(=O)C(C)(C)C)nc1-c1ccccc1 | n | x | x | x | n | x
Cc1ccc(S(=O)(=O)N=Nc2c(O)[nH]c3ccccc23)cc1 | n | n | n | n | n | n
C=CCNC(=S)Nc1ccc(C)cc1[N+](=O)[O-] | n | 9.1 | n | n | n | n
C(=N\Nc1nc(-c2ccccc2)cs1)/c1ccncc1 | n | n | n | n | n | n
CC1(C)CC(=O)C=C(NCc2cccnc2)C1 | n | 9.3 | n | n | n | n
COc1cc2oc(-c3ccc(O)cc3)cc(=O)c2c(O)c1OC | n | x | 41 | n | n | n
CCN(CC)CCn1c(=S)[nH]c2ccccc2c1=O | n | n | n | n | n | n
